# Bioassay records (PubChem BioAssay)
# RORgamma inh: ROR gamma (mouse) transcription inhibition; P51450; Potency, µM (highest dose often 53.6 µM), for the others: at the highest dose activity change, negative = inhibition, hits mostly inhibitors; 310,000 tested, 5.4% active; AID 2551; Drosophila S2 Gal4-RORgamma UAS-luciferase reporter, 20 h; further: potency means the concentration at half of the fitted maximal effect; nearly all actives have a fitted effect of over 60% in size
# Target sequence (P51450 whole entry, looked up, the tested form may be a part): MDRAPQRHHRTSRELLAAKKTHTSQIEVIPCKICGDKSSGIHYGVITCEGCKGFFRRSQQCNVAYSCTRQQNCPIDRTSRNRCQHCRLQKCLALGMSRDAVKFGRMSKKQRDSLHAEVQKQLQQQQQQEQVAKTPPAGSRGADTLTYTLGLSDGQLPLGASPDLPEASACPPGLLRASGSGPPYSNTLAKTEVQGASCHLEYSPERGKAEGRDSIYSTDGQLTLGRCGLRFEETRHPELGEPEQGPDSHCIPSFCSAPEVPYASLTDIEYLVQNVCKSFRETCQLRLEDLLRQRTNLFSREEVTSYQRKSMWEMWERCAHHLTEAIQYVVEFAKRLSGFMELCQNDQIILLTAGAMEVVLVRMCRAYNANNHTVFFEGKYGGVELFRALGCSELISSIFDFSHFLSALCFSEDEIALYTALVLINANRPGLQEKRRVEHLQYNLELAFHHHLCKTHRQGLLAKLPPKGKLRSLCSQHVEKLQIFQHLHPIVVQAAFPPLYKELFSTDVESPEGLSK
#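 Drosophila S2 cells stably expressing Gal4-DBD/mouse RORγ fusion under metallothionein promoter plus UAS-luciferase; compound 1 h, then 700 uM CuSO4 induction for 20 h at ambient temperature; inhibition read as reduced luminescence.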
# IL-1B inflam inh: inhibitors of inflammasome signaling (IL-1 beta secretion). THP-1 LPS/ATP IL-1B secretion, AlphaLISA, 16 h; stronger effect = lower value. activity change, % at 57.5 µM. 360,000 tested, 4.7% active. AID 743279; in the data active means activity change below about -50%; inconclusive means mostly about -30% to -49%
#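 Secreted IL-1B measured by AlphaLISA bead assay after 16 h compound exposure of THP-1 cells; compounds (final up to 57.5 uM) added 1 h before LPS (250 ng/mL) and ATP (1.25 mM) stimulation; lower signal means less secretion.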
# DT40 TDP1 CPT: DT40-hTDP1 cell growth loss with CPT | 420,000 tested, 12% active | chicken DT40 Tdp1-/-;hTDP1 cells + 20 nM CPT, ATP luminescence, 48 h | Potency, µM (top dose mostly 46.2 µM), for the others: at the highest dose activity change, negative = growth inhibition, most hits filed as inhibitors; further: potency means the concentration at half of the fitted maximal effect; nearly all actives have a fitted effect of over 55% in size
#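 Chicken DT40 Tdp1-/- cells stably complemented with human TDP1 were seeded at 400 cells/well in medium containing 20 nM camptothecin, exposed to pin-transferred compounds, and grown at 37 °C for at least 48 hr. Viability was read as ATP luminescence.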
# DT40 TDP1 no CPT: qHTS for Inhibitors of human tyrosyl-DNA phosphodiesterase 1 (TDP1): qHTS in cells in absence of CPT; Potency, µM (doses to about 46.2 µM), inactives show at the top dose activity change, negative = growth inhibition, actives largely listed as inhibitors; DT40 Tdp1-/- hTDP1 cells, no CPT, ATP luminescence, 48 h; 420,000 tested, 15% active; AID 686978, 2013; further: potency means the concentration at half of the fitted maximal effect; nearly all actives have a fitted effect of over 55% in size
#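 Camptothecin absent (DMSO only). Human TDP1-complemented DT40 knockout cells, 400 cells/well, 37 °C for minimum 48 hr; ATP measured via CellTiter-Glo, 30 min dark incubation, luminescence.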
# ELG1 repair inh: blocks ELG1-dependent DNA repair in HEK293T cells | HEK293T ELG1-luciferase reporter, luminescence, 16 h; DNA damage induced by 5-fluorouridine | Potency, µM (series often up to 46.1 µM), for inactives: top-dose activity change, negative = inhibition, most hits filed as inhibitors | 330,000 tested, 2.3% active | AID 504467; further: potency means the concentration at half of the fitted maximal effect; nearly all actives have a fitted effect of over 55% in size
#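 5-Fluorouridine DNA damage + compound/DMSO, 2,000 cells/well, 16 h, 37 °C/5% CO2. ONE-Glo, 30 min RT, luminescence. Readout = decrease in reporter signal.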
# Gal4-VP16 FLuc: Gal4-VP16 reporter inhibition counter-screen; Drosophila S2 Gal4-VP16 UAS-luciferase, luminescence, 20 h; Potency, µM (top dose mostly 53.6 µM), inactives show at the top dose activity, negative = inhibition, hits mostly inhibitors; 310,000 tested, 3.5% active;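 further: Gal4-VP16 expression switched on by copper sulfate through the metallothionein promoter; potency means the concentration at half of the fitted maximal effect; nearly all actives have a fitted effect of over 50% in size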
# An asterisk follows results filed as active; ? = inconclusive; . = not tested or not shown; ! = a repeat was not active; [ ] = remark or other dose. The list is not random: actives were taken first. Their share in the collection is about 21%. Unless noted, the call rests on the fitted dose curve; in most records, active means well fitted curve in the direction sought with a large enough effect; inconclusive means small, poorly fitted or top-dose-only effect, or another doubt; inactive means no such curve, though single readings can be large; an effect the other way counts as inactive or inconclusive. On the % scale 0 is the no-effect control and ±100 the full control effect.
SMILES,RORgamma inh,IL-1B inflam inh,DT40 TDP1 CPT,DT40 TDP1 no CPT,ELG1 repair inh,Gal4-VP16 FLuc
O=C(Nc1ccc(Cl)cc1)OCCN1CCN(Cc2ccccc2)CCC1=O,?,.,.,.,.,1.9%
COc1cccc(CNC(=O)CSc2nnc3c(n2)[nH]c2ccc(F)cc23)c1,-25.9%,27.0,-16.8%,?,1.8%,-9.4%
COc1ccc(-c2cc(C(F)(F)F)nc(NCc3ccccc3)n2)cc1,.,.,25.9µM*,?,.,.
COc1cccc(-n2c(=O)c3c(C)c(C)sc3n(CC(=O)NCCc3ccc(OC)c(OC)c3)c2=O)c1,.,.,-19.9%,-13.2%,.,.
CCOC(=O)C1CSC(Cc2ccc(OCc3ccc([N+](=O)[O-])cc3)cc2)N1 (stereo unspecified),14.1µM*,.,.,.,.,?
CC=C1OC(n2cnc3c(N)ncnc32)C(O)C1O (stereo unspecified),.,21.3,?,?,.,.
Cc1ccccc1C(=O)N(Cc1cccs1)C1CCS(=O)(=O)C1 (stereo unspecified),-6.1%,-5.0,-3.1%,-1.7%,-1.2%,-13.1%
COc1ccc(/C=C/C(=O)NCC2COc3ccccc3O2)c(OC)c1 (stereo unspecified),12.6%,-59.4*,-30.0%,?,-7.5%,?
CC1=NN(c2ccccc2)C(=O)/C1=C/C=C/c1ccccc1,?,-129.3*,-75.5%,2.59µM*,20.6µM*,17.8µM*
O=C1Nc2ccccc2C(=O)N(C2CCCC2)C1C(=O)NC1CC1 (stereo unspecified),.,-5.9,-4.8%,5.7%,.,.
OC(COc1ccc(Br)cc1)CN1CCOCC1 (stereo unspecified),-0.8%,-3.0,-3.6%,-21.1%,-4.9%,3.9%
O=C1Nc2ccccc2-n2nnnc2C1N1CCc2ccccc2C1 (stereo unspecified),.,11.1,10.2%,-28.1%,.,.
Cc1cnc(CNC(=O)c2ccc3oc(Cc4ccccc4)nc3c2)[nH]1,-9.4%,-20.6,1.8%,4.8%,0.1%,6.1%
O=C(CN1CCN(c2cccc(Cl)c2)CC1)NC1CCCc2ccccc21 (stereo unspecified),30.4%,-73.3*,?,?,-23.6%,-4.5%
CCOc1ccc(NCc2cccn2-c2nnc(N3CCC(C(=O)NCCCN4CC(C)CC(C)C4)CC3)s2)cc1 (stereo unspecified),-38.1%,-82.4*,?,?,5.8%,-10.8%
O=C(NC(=S)Nc1cccc([N+](=O)[O-])c1)C1CCCC1,12.6µM*,-23.2,-14.6%,-3.6%,5.3%,?
COc1ccccc1N1CCN(c2nc(CNC(=O)c3ccc4c(c3)OCO4)nc3ccccc23)CC1,.,.,18.4µM*,13µM*,.,.
Cc1ccc(CCNC(=O)CN(c2ccc(C(C)C)cc2)S(=O)(=O)c2c(C)nn(C)c2C)cc1,.,.,?,23.1µM*,.,.
Cc1cc(Cl)ccc1NC(=S)NCc1ccc(F)cc1,6.31µM*,-56.4*,2.8%,?,?,7.08µM*
Cc1cc(C)n(-c2nc3ccccc3c(=O)n2OCC(=O)N(C)C)n1,19.7%,-1.7,7.9%,-21.7%,-20.7%,-9.6%
CC1=C(C(=O)OCc2ccccc2)C(c2cccc(Cl)c2Cl)CC(=O)N1 (stereo unspecified),.,.,?,-29.1%,.,.
CC(C)Cn1c2c(c(O)c(C(=O)Nc3ncccc3O)c1=O)CCCC2,?,20.7,?,?,?,14.1µM*
Cc1cc(-c2ccccc2)n2nc(-c3ccc(Cl)cc3)cc2n1,.,.,-26.2%,-1.0%,.,.
O=C(NCCCN1CCN(c2cccc(Cl)c2)CC1)C1(S(=O)(=O)c2ccc(Cl)cc2)CC1,23.3%,-29.1,?,?,?,4.3%
COC(=O)CN1C(=S)N(Cc2ccccc2)C(=O)C1CC(=O)Nc1ccc(Br)cc1 (stereo unspecified),?,-18.0,16.4µM*,?,0.0%,0.8%
SMILES,RORgamma inh,IL-1B inflam inh,DT40 TDP1 CPT,DT40 TDP1 no CPT,ELG1 repair inh,Gal4-VP16 FLuc
COc1ccccc1NC(=O)Cn1cc(C(=O)c2ccncc2)c(=O)c2cc(C)ccc21,.,.,-7.4%,-18.6%,.,.
OCC1CCCN(c2nc(CN3CCCCC3)nc3scc(-c4ccccc4)c23)C1 (stereo unspecified),-24.6%,-5.9,14.6µM*,?,1.0%,0.4%
CCS(=O)c1ccccc1C(=O)OCC(=O)N1CCC(c2ccccc2)=N1 (stereo unspecified),.,?,?,?,-19.3%,.
COc1ccc(C(C)NC(=O)CN(c2cc(OC)ccc2OC)S(=O)(=O)c2ccccc2)cc1 (stereo unspecified),.,.,20.6µM*,?,.,.
CCc1nc2ccc(C(=O)N3CCN(S(=O)(=O)CC)CC3)cn2c1N(CC)CCOC,.,40.1,-3.2%,-2.1%,.,.
Cc1ccc(C(=O)N(Cc2nnc(-c3ccccc3Cl)o2)C2CC2)o1,.,-9.7,?,18.4µM*,.,.
CCN(CC)CCNC(=O)c1cc(-c2cccnc2)nc2ccc(S(=O)(=O)N3CCC(C)CC3)cc12,-1.8%,-98.8*,?,?,13.4%,-2.0%
COC(=O)c1cc(OC)c(OC)cc1NCC(=O)Nc1ccc(OC)c(OC)c1,?,7.5,20.6µM*,13µM*,?,?
Cc1[nH]c(-c2ccccn2)nc(=S)c1Cl,10µM*,.,10.3µM*,?,?,?
CCOC(=O)[C@]12CCC=C1N(Cc1cccc3ccccc13)C(=O)[C@H](CC(=O)N1CCN(C(=O)c3ccco3)CC1)C2,.,?,18.4µM*,?,.,.
Cc1ccc(-c2noc(CN(C(=O)COc3cc(C)cc(C)c3C)C(C)C)n2)cc1,.,.,23.1µM*,?,.,.
COc1cccc(-c2nc(N3CCNCC3)c3ccccc3n2)c1,19.6%,.,?,?,.,-3.6%
COc1cccc(OCc2nc3ccccc3n2Cc2ccccc2C)c1,.,.,20.6µM*,11.6µM*,.,.
